In PubChem BioAssay:

Test: yeast transport mutant growth inhibition pilot in 384-well plates, post-Golgi transport modulator project (AID 636)
Details: absorbance 615 nm, about 18 h, active compounds read high

inhibition, inactive:
CCSc1nc2ccccc2n1CCC(=O)O -5.21%, C=CCN(CC=C)C(=O)CN1C(=O)c2ccccc2C1=O 0%, CCOC(=O)N1CCN(CC(=O)Nc2c(C(=O)OC)[nH]c3cccc(Cl)c23)CC1 -6.08%, CC(=O)Nc1ccc(NC(=O)C(C)Oc2ccccc2F)cc1 (stereo not drawn) -5.97%, CCCCC(=O)Nc1c(O)c2ccccc2[nH]c1=O -6.93%, O=C(Cc1ccc(Br)cc1)N1CCCCCC1 -4.08%, CC1=C(C(=O)NCc2ccccn2)C2(CCC(C)CC2)OC1=O (stereo not drawn) -5.47%, Cc1nc(C)c(C(=O)Nc2ccc(Oc3ccccc3)cc2)o1 -6.35%, Cc1ccc2c(c1)sc1ncc(NC(=O)c3ccccc3)c(=O)n12 -0.67%, Cc1ccc2cc(CN(CC(C)C)C(=O)C3CCCO3)c(=O)[nH]c2c1 (stereo not drawn) -2.5%, O=C(NCC1CCCO1)c1cccc(N2C(=O)C3C4C=CC(C4)C3C2=O)c1 (stereo not drawn) -6.4%, CCOC(=O)c1sc2nc3c(cc2c1N)COC(C)(C)C3 -6.4%, CCCCn1c(SCC(=O)NCc2ccccc2)nc2ccc(N3CCOCC3)cc2c1=O -1.22%, Cc1ccccc1-c1nc(CS(=O)(=O)CC(=O)N(C)C2CCCCC2)c(C)o1 0.27%, COC1CCCCC1NS(=O)(=O)c1ccccc1 (stereo not drawn) -3.59%, O=C(CSc1nc2ccccc2nc1SCC(=O)N1CCOCC1)N1CCOCC1 -1.03%, Cc1ccccc1-c1nc(CS(=O)(=O)CC(=O)NCc2ccccc2)c(C)o1 -7.07%, Cc1ccc(S(=O)(=O)N2CCN(C(=O)CN3CCOCC3)C2C(C)C)cc1 (stereo not drawn) -2.86%, CC(CN1CCCCC1)OC(=O)c1ccc2c(c1)OCO2 (stereo not drawn) -4.4%, CCOC(=O)N1CCN(C(=O)CN(C)S(=O)(=O)c2ccc(OC)c(OC)c2)CC1 -6.84%, CC1(C)CC(=O)CC(C)(C)N1OC(=O)c1ccccn1 -2.3%, Cc1cccc(NC(=O)CC2NC3CCCCC3NC2=O)c1 (stereo not drawn) -3.42%, O=C(CS(=O)(=O)c1cn(Cc2ccc(Cl)cc2)c2ccccc12)N1CCOCC1 -1.87%, Cc1cccc(-n2ncc3c(N)ncnc32)c1 -4.67%, O=C(CN1CCN(c2nc(-c3ccccc3)cs2)CC1)Nc1ccc2c(c1)OCO2 -3.87%, CCC12CN3CC(CC)(CN(C1)C3c1ccc(OC(C)C)cc1)C2=O (stereo not drawn) -3.78%, Cc1c(/C(O)=C2/C(=O)C(=O)N(CCN3CCOCC3)C2c2cccs2)cnn1-c1ccccc1 (stereo not drawn) -0.79%, c1cc2c(cc1C1=Nn3c(nnc3C3CCCCC3)SC1)OCO2 -1.84%, COc1ccc(CNC(=O)C(c2ccco2)N(Cc2cccs2)C(=O)Cc2cccs2)cc1 (stereo not drawn) -1.95%, Cc1cccc(NC(=O)c2cc3ccccc3o2)c1 -7.4%, COc1ccc(S(=O)(=O)NCCOc2ccccc2)cc1OC 6.76%, Cc1nc(SC2C=CS(=O)(=O)C2)n[nH]1 (stereo not drawn) -7.07%, O=C1c2ccccc2C(Nc2ccc3nc(-c4cccnc4)[nH]c3c2)N1Cc1ccco1 (stereo not drawn) 2.44%, Cc1ccc(NC(=O)CSc2nnc(CCCCCNC(=O)OC(C)(C)C)o2)c(C)c1 1.71%, O=S(=O)(NCC1CCCO1)c1ccc(S(=O)(=O)N2CCc3ccccc3C2)cc1 (stereo not drawn) 0.26%, COC(=O)c1ccc(C(=O)OC)c(NC(=O)Nc2ccc3c(c2)OCO3)c1 -0.78%, CCN(CC(=O)NCc1cccs1)C(=O)c1cc(S(=O)(=O)N2CCOCC2)ccc1C -4.03%, COc1ccc(-c2c3c(=O)n(C)c(=O)n(C)c3cn2-c2cccc(OC)c2)cc1 0.39%, CCOC(=O)CCC(=O)Nc1ccc(S(=O)(=O)N2CCCC2)cc1 -3.68%

Test: growth suppression of yeast trafficking mutant, preliminary HTS, modulators of trafficking downstream of Golgi apparatus project, 1536-format plate, OD 615 nm (AID 637; in the data active = inhibition above about 30%)
Details: yeast transport mutant growth, absorbance 615 nm, 18 h; active compounds read high

inhibition, inactive:
CCSc1nc2ccccc2n1CCC(=O)O 1.11%, C=CCN(CC=C)C(=O)CN1C(=O)c2ccccc2C1=O 1.13%, CCOC(=O)N1CCN(CC(=O)Nc2c(C(=O)OC)[nH]c3cccc(Cl)c23)CC1 8.5%, CC(=O)Nc1ccc(NC(=O)C(C)Oc2ccccc2F)cc1 (stereo not drawn) -2.22%, CCCCC(=O)Nc1c(O)c2ccccc2[nH]c1=O -8.69%, O=C(Cc1ccc(Br)cc1)N1CCCCCC1 -0.49%, CC1=C(C(=O)NCc2ccccn2)C2(CCC(C)CC2)OC1=O (stereo not drawn) -1.97%, Cc1nc(C)c(C(=O)Nc2ccc(Oc3ccccc3)cc2)o1 -6.5%, Cc1ccc2c(c1)sc1ncc(NC(=O)c3ccccc3)c(=O)n12 0.66%, Cc1ccc2cc(CN(CC(C)C)C(=O)C3CCCO3)c(=O)[nH]c2c1 (stereo not drawn) -4.18%, O=C(NCC1CCCO1)c1cccc(N2C(=O)C3C4C=CC(C4)C3C2=O)c1 (stereo not drawn) -9.84%, CCOC(=O)c1sc2nc3c(cc2c1N)COC(C)(C)C3 -3.23%, CCCCn1c(SCC(=O)NCc2ccccc2)nc2ccc(N3CCOCC3)cc2c1=O 1.8%, Cc1ccccc1-c1nc(CS(=O)(=O)CC(=O)N(C)C2CCCCC2)c(C)o1 -5.08%, COC1CCCCC1NS(=O)(=O)c1ccccc1 (stereo not drawn) 3.17%, O=C(CSc1nc2ccccc2nc1SCC(=O)N1CCOCC1)N1CCOCC1 0.17%, Cc1ccccc1-c1nc(CS(=O)(=O)CC(=O)NCc2ccccc2)c(C)o1 -2.3%, Cc1ccc(S(=O)(=O)N2CCN(C(=O)CN3CCOCC3)C2C(C)C)cc1 (stereo not drawn) -2.54%, CC(CN1CCCCC1)OC(=O)c1ccc2c(c1)OCO2 (stereo not drawn) 6.72%, CCOC(=O)N1CCN(C(=O)CN(C)S(=O)(=O)c2ccc(OC)c(OC)c2)CC1 1.97%, CC1(C)CC(=O)CC(C)(C)N1OC(=O)c1ccccn1 5.74%, Cc1cccc(NC(=O)CC2NC3CCCCC3NC2=O)c1 (stereo not drawn) -1.17%, O=C(CS(=O)(=O)c1cn(Cc2ccc(Cl)cc2)c2ccccc12)N1CCOCC1 -2.62%, Cc1cccc(-n2ncc3c(N)ncnc32)c1 -1.31%, O=C(CN1CCN(c2nc(-c3ccccc3)cs2)CC1)Nc1ccc2c(c1)OCO2 -7.1%, CCC12CN3CC(CC)(CN(C1)C3c1ccc(OC(C)C)cc1)C2=O (stereo not drawn) -0.95%, Cc1c(/C(O)=C2/C(=O)C(=O)N(CCN3CCOCC3)C2c2cccs2)cnn1-c1ccccc1 (stereo not drawn) 0.16%, c1cc2c(cc1C1=Nn3c(nnc3C3CCCCC3)SC1)OCO2 3.06%, COc1ccc(CNC(=O)C(c2ccco2)N(Cc2cccs2)C(=O)Cc2cccs2)cc1 (stereo not drawn) -4.29%, Cc1cccc(NC(=O)c2cc3ccccc3o2)c1 -1.27%, COc1ccc(S(=O)(=O)NCCOc2ccccc2)cc1OC 2.3%, Cc1nc(SC2C=CS(=O)(=O)C2)n[nH]1 (stereo not drawn) 3.11%, O=C1c2ccccc2C(Nc2ccc3nc(-c4cccnc4)[nH]c3c2)N1Cc1ccco1 (stereo not drawn) -4.17%, Cc1ccc(NC(=O)CSc2nnc(CCCCCNC(=O)OC(C)(C)C)o2)c(C)c1 1.29%, O=S(=O)(NCC1CCCO1)c1ccc(S(=O)(=O)N2CCc3ccccc3C2)cc1 (stereo not drawn) 2.42%, COC(=O)c1ccc(C(=O)OC)c(NC(=O)Nc2ccc3c(c2)OCO3)c1 -9.67%, CCN(CC(=O)NCc1cccs1)C(=O)c1cc(S(=O)(=O)N2CCOCC2)ccc1C -10%, COc1ccc(-c2c3c(=O)n(C)c(=O)n(C)c3cn2-c2cccc(OC)c2)cc1 -6.03%, CCOC(=O)CCC(=O)Nc1ccc(S(=O)(=O)N2CCCC2)cc1 -4.6%
